Bioassay records as filed in PubChem.
MOR-DOR inv ag: inverse agonists of human mu-delta opioid receptor heterodimerization. P35372+P41143. cell-based MOR-DOR heterodimer luminescence, inverse agonism. inhibition, % at 9.3 µM. 0.21% of 340,000 active. AID 504357; in the data active = inhibition above about 22%, passing the limit was not always enough;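 also: 0% = cells with DMSO and 100% = wells without cells with DMSO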
Target sequence (P35372 whole entry, looked up): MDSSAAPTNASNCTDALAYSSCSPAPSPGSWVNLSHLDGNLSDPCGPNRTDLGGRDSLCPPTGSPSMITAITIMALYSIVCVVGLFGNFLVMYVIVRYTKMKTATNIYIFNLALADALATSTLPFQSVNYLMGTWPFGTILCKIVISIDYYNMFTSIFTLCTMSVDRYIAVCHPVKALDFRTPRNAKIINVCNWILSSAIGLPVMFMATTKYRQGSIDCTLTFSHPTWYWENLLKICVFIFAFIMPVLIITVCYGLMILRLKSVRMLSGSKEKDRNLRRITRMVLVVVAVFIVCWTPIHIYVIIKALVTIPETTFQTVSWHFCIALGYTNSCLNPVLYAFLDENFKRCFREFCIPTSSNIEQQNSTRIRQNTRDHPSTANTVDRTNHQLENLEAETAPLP
Target sequence (P41143 whole entry, looked up): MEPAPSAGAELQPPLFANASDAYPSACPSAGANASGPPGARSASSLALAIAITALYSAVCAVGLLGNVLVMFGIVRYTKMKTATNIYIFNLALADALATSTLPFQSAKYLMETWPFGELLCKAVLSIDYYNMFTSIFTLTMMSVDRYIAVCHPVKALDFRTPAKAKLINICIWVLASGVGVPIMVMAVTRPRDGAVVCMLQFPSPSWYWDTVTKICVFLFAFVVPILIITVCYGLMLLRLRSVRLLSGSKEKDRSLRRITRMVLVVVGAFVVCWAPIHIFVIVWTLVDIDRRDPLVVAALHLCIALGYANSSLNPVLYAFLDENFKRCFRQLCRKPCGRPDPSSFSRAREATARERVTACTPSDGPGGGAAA
HTR5A inv ag: counter-screen for OPRM1-OPRD1 inverse agonists: human HTR5A inverse agonism | AID 504634 | inhibition, % at 9.3 µM | HTR5A cell line, luminescence | P47898 | 0.083% of 340,000 active; in the data active = inhibition mostly above about 23%, no sharp cut-off; inactive = mostly below about 18%;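 also: 0% = cells with DMSO and 100% = no-cell wells with DMSO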
HTR5A ag: activates human HTR5A in OPRM1-OPRD1 agonist counter-screen | P47898 | 0.61% of 340,000 active | activation, % at 9.3 µM | HTR5A agonist assay, luminescence, cell-based; in the data active = activation mostly above about 9.5%, no sharp cut-off; inactive = mostly below about 7.6%;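 also: 0% = cells with vehicle only and 100% = reference agonist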
MOR-DOR ag-1: OPRM1-OPRD1 heterodimerization agonism; P35372+P41143; cells, luminescence; activation, % at 9.3 µM; 0.3% of 340,000 active; AID 504326;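 also: 0% = vehicle-treated cells and 100% = reference agonist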
MOR-DOR ag-2: opioid heterodimer agonism, HTR5A counter-screen; 13% of 800 active; activation, % at 9.3 µM; U2OS counter-screen cells, complementation luminescence, 3 h; shares compounds with HTR5A ag; AID 504913
HTR5A ag conf: HTR5A (human) agonism, confirmation; shares compounds with HTR5A ag; HTR5A agonist cell assay, luminescence; activation, % at 9.3 µM; 17% of 800 active; in the data active = activation above about 17%;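 also: 0% = cells with vehicle only and 100% = full reference agonist response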
* marks the source's active call; other numbers are inactive results; nt = not tested or not shown. Only some compounds are listed: those with a hit (about 1.1% of all), similar ones and a draw of the others. Rule as the data show it, unless noted: active = activation above about 18%; inactive = the rest.

SMILES | MOR-DOR inv ag | HTR5A inv ag | HTR5A ag | MOR-DOR ag-1 | MOR-DOR ag-2 | HTR5A ag conf
NCCCCc1ccc2ccc3cccc4ccc1c2c34 | -36.1 | -40.5 | 16.2* | 6.6 | 14.9 | 4.8
Cc1ccc(N(CC(=O)NCc2ccco2)C(=O)CCC(=O)Nc2ccccn2)c(C)c1 | 11.0 | 13.9 | -4.9 | -1.7 | nt | nt
O=C(NCC(O)CO)c1csc(Nc2cccc3ccccc23)n1 (stereo unspecified) | 9.8 | -16.8 | 4.4 | -1.9 | nt | nt
Cc1nn(-c2ccccc2)c(N)c1N=Nc1ccccc1 | -14.6 | -13.0 | 0.5 | 3.0 | nt | nt
O=C(CNC(=O)c1ccc(Br)cc1)NCC(=O)OCC(=O)c1ccc(F)cc1 | 19.9 | 6.4 | 3.9 | -6.1 | nt | nt
CCOc1ccc(-n2c(SCC(=O)Nc3ccc(CC)cc3)nc3n[nH]c(C)c3c2=N)cc1 | -66.7 | -43.2 | 17.4* | 10.2 | 10.4 | 7.4
c1ccc2c(NCCc3c[nH]c4ccccc34)c3ccccc3nc2c1 | -17.3 | -67.9 | 17.3* | 3.1 | 6.9 | 2.1
Nc1c(C(=O)Nc2ccc(S(=O)(=O)N3CCCC3)cc2)sc2nc3ccc(OC(F)(F)F)cc3cc12 | -87.8 | -68.8 | 15.1* | 16.5 | 23.7* | 4.2
Cc1cc(=O)c(C(=O)O)nn1-c1ccccc1C(F)(F)F | 0.2 | -3.6 | 15.4* | 0.0 | 0.0 | -2.5
O=C(O)c1ccc(NC2=C(Cl)C(=O)c3ccccc3C2=O)cc1 | -56.0 | -7.0 | 2.5 | 10.5 | nt | nt
COc1ccccc1NC(=O)CCc1nnc2ccc(NCc3ccco3)nn12 | 10.9 | -24.0 | -0.4 | -2.1 | nt | nt
O=C1NC(c2ccccc2)=C(c2nc3ccccc3s2)C(c2ccc(O)cc2)N1 (stereo unspecified) | -23.4 | -71.2 | 37.7* | 4.4 | 12.6 | 7.7
Cc1ccccc1NC(=O)COC(=O)CCc1ccccc1 | 15.2 | -0.4 | 2.4 | -3.3 | nt | nt
Cc1ccc2c(c1)N(C(=O)CCC(=O)N1CCC(C(N)=O)CC1)CC(C)O2 (stereo unspecified) | 6.8 | -1.0 | 0.3 | -1.1 | nt | nt
Cc1ccc(NC(=O)Nc2sc(=S)n(C)c2C)cc1 | 11.0 | 8.1 | 7.7 | -2.2 | nt | nt
CN(C)S(=O)(=O)c1ccc(-c2csc(N/N=C/c3ccco3)n2)cc1 | -63.5 | 16.1 | 6.3 | 12.2 | nt | nt
CCC(C)(C)C1CCC(NC(=O)N2CCN(c3ccccc3O)CC2)CC1 (stereo unspecified) | -29.7 | -15.2 | 14.8* | 3.6 | 6.4 | -0.3
O=C(c1ccc(Cl)c(S(=O)(=O)NCc2ccccc2)c1)N1CCN(c2ccccn2)CC1 | 2.2 | -44.8 | 21.4* | -0.4 | 1.2 | 14.5
Cc1ccc(C(=O)N/C(=C\c2cccs2)C(=O)NCCc2c[nH]c3ccccc23)cc1 | -13.0 | -45.6 | 15.2* | 2.1 | 19.9* | 6.2
CC(C)(C)c1ccc(S(=O)(=O)CCc2ccccn2)cc1 | 12.5 | -66.8 | 24.2* | -2.2 | 1.1 | 4.0
Cc1ccccc1NC(=O)COc1coc(CN2CCCc3ccccc32)cc1=O | -11.0 | 9.1 | -3.6 | 2.0 | nt | nt
Cc1ccc(C)c(NC(=O)COc2coc(CN3CCc4ccccc43)cc2=O)c1 | -7.4 | -39.4 | 16.1* | 1.4 | 4.4 | 2.1
Cc1nn(-c2ccc(Cl)cc2)c2sc(C(=O)N3CCN(c4ccccn4)CC3)cc12 | 14.1 | -55.9 | 22.0* | -2.5 | 1.1 | -1.1
CCOC(=O)C1(CCOc2ccccc2)CCN(Cc2ccc(O)cc2)CC1 | -2.4 | 27.3 | -8.0 | 0.5 | nt | nt
COc1cc(OC)c(OC)cc1CNC(=O)c1ccc(COc2ccccc2)cc1 | -10.1 | 0.9 | 7.3 | 1.4 | nt | nt
SMILES | MOR-DOR inv ag | HTR5A inv ag | HTR5A ag | MOR-DOR ag-1 | MOR-DOR ag-2 | HTR5A ag conf
COc1ccc2[nH]c3c(c2c1)CCNC3=O | 18.1 | -8.1 | -1.9 | -3.4 | nt | nt
COc1ccc(Nc2nnc(Cc3ccccc3)c(=O)[nH]2)c(OC)c1 | -14.3 | -30.9 | 16.9* | 2.3 | 3.7 | -0.7
Cc1nc(N)nc(N)c1CCCc1ccc(Cl)c(Cl)c1 | -8.1 | -30.2 | 17.5* | 1.6 | 1.0 | -0.2
CC(C)(C)c1ccc(C(=O)Nc2nnc(Cc3c[nH]c4ccccc34)s2)cc1 | -43.2 | -53.0 | 21.0* | 8.1 | 0.5 | 0.6
C=CCN1CCc2c(cc(O)c(O)c2Cl)C(c2ccccc2)C1 (stereo unspecified) | -27.3 | -92.2 | 25.8* | 5.0 | 1.1 | 3.6
CCCCNc1c(-c2cccc(-c3cc(C(C)=O)cs3)c2)nc2cc(C)ccn12 | -45.8 | -69.3 | 23.6* | 7.9 | 5.2 | 5.7
CCC(=O)NCCn1c(C)cc2ccccc21 | -1.1 | -17.0 | 5.6 | 0.2 | nt | nt
CC1(c2ccc3ccccc3c2)NC(=O)N(CC(=O)N2CCCC(C(F)(F)F)C2)C1=O (stereo unspecified) | 5.4 | 5.3 | -2.1 | -1.3 | nt | nt
Cc1cccc2sc(N(CCCN(C)C)C(=O)c3ccc(S(=O)(=O)N4CCc5ccccc5C4)cc3)nc12 | -102.4 | -12.9 | 3.5 | 18.0 | nt | nt
CN(C(=O)c1cccc(NC(=O)Cc2ccc(NC(=O)C3CCCN(C(=O)CCc4ccccc4)C3)cc2)c1)C1CCC1 (stereo unspecified) | -19.9 | -76.6 | 20.4* | 4.3 | 4.9 | 5.2
O=C1CS(=O)(=O)N(Cc2cccc(F)c2)c2ccc(Br)cc21 | 1.2 | -38.4 | 14.3 | -0.2 | nt | nt
CCN(CC)c1ccc(-c2nn3c(-c4n[nH]c5c4CCC5)nnc3s2)cc1 | 8.8 | -17.6 | 16.4* | -1.9 | 9.4 | 9.1
O=C(CSc1ccc(-c2ccc(F)cc2)nn1)NCc1ccco1 | -8.9 | -50.3 | 19.2* | 1.5 | 1.6 | -0.2
COc1ccc(/C=N/NC(=O)c2ccc(COc3ccccc3Cl)o2)c(OC)c1C | -62.0 | -38.1 | 21.9* | 11.6 | 8.4 | 15.5
O=C(COC(=O)c1cccs1)NC1CCCC1 | -6.7 | -1.2 | 0.5 | 0.9 | nt | nt
Cc1nc2ccccc2n1CC(=O)c1ccc(O)c(O)c1 | -1.4 | -64.0 | 21.8* | 0.2 | 0.7 | 20.5*
COc1cc(/C=N/Nc2ccc([N+](=O)[O-])cc2S(=O)(=O)N2CCOCC2)cc(OC)c1OC | 13.4 | -1.8 | 1.5 | -2.5 | nt | nt
O=S(=O)(N/N=C\C=C\c1ccccc1)c1ccc(Br)cc1 | -26.3 | -39.7 | 19.5* | 6.3 | -0.6 | 2.9
O=C(c1ccc2nccnc2c1)N1CCN(c2ccccc2)CC1 | 5.7 | -19.5 | -4.5 | -0.8 | nt | nt
COc1ccc(NC(=O)O/N=C2/CCCc3ccc(OC)cc32)cc1 | 11.8 | -69.1 | 19.3* | -2.3 | 2.3 | 28.0*
CC(/C=C/C=C/c1ccccc1)=N/NC(=O)CNc1ccccc1C | -20.2 | -0.9 | 6.7 | 3.8 | nt | nt
Cc1ccc(/C=N/NC(=O)c2ccc3ccccc3c2)s1 | 9.3 | -5.4 | 8.9 | -1.7 | nt | nt
Cc1cc(N2CCN(C(=O)/C=C/C(=O)O)CC2)c2ccccc2n1 | -5.3 | -55.7 | 15.2* | 1.0 | 1.4 | -0.2
